Laboratory results as given in PubChem BioAssay (NCI).
This is part of a sample that, as a whole, favours compounds with a hit. Of some 79,000 tested, about 15% had one in any assay. Calls of active or inactive are those of the source. No stated cut-off is given here; in the data, active means growth inhibition above about 70%; inactive means the rest.

Assays:
[1] = NCI Yeast Anticancer Drug Screen. Data for the mec2-1 strain (AID 157); details: S. cerevisiae mec2-1 strain, hits give high values
How it was run: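 Vehicle-treated cultures served as reference for growth inhibition of compound-exposed mec2-1 yeast.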

[2] = NCI Yeast Anticancer Drug Screen. Data for the rad14 strain (AID 159);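 further: 0% = growth of vehicle-treated control cultures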; details: S. cerevisiae rad14 strain growth inhibition, hits give high values
How it was run: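 Here, inhibition of yeast growth was measured after compound exposure, using a strain with a genetic defect in DNA damage repair and vehicle-treated cultures as the reference.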

[3] = NCI Yeast Anticancer Drug Screen. Data for the sgs1 mgt1 strain (AID 161);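 further: 0% = growth of cultures given vehicle only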; details: S. cerevisiae sgs1 mgt1 strain, hits give high values
How it was run: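 Test agents were incubated with a DNA-repair-mutant yeast strain. Growth was then read and compared against vehicle-treated controls.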

[4] = NCI Yeast Anticancer Drug Screen. Data for the CLN2oe strain (AID 163);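 further: 0% = growth of vehicle-only control cultures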; details: S. cerevisiae CLN2oe strain, hits give high values
How it was run: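 Inhibition relative to vehicle-treated yeast is reported. Cells: strain with genetic alteration in cell-cycle control, grown with compound.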

[5] = NCI Yeast Anticancer Drug Screen. Data for the cln2 rad14 strain (AID 165);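 further: 0% = growth equal to vehicle treated cultures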; details: S. cerevisiae cln2 rad14 strain, hits give high values
How it was run: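 Each compound was tested on cln2 rad14 yeast. Inhibition of growth was calculated against vehicle-exposed controls.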

[6] = NCI Yeast Anticancer Drug Screen. Data for the bub3 strain (AID 167); details: S. cerevisiae bub3 mutant strain, hits give high values
How it was run: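 Whole-cell yeast assay. The mutant strain was incubated with compounds, and growth inhibition was determined by comparison with vehicle-treated cells.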

[7] = NCI Yeast Anticancer Drug Screen. Data for the wt2 strain (AID 169);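 further: 0% = growth of vehicle-treated yeast cultures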; details: S. cerevisiae wt2 strain growth inhibition, hits give high values
How it was run: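 Inhibition of yeast growth was determined after compound treatment, normalised to controls receiving only vehicle.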

[8] = NCI Yeast Anticancer Drug Screen. Data for the mlh1 strain (AID 171);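 further: 0% = growth of vehicle-treated control cultures of the same strain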; details: S. cerevisiae mlh1 strain growth inhibition, hits give high values
How it was run: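 Vehicle-normalised growth inhibition of a repair- or checkpoint-altered yeast strain following compound treatment.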

[9] = NCI Yeast Anticancer Drug Screen. Data for the sgs1 strain (AID 173);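 further: 0% = growth of vehicle-only control cultures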; details: S. cerevisiae sgs1 mutant, hits give high values
How it was run: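 Screen format: yeast with repair or checkpoint alterations, compound exposure, growth read relative to vehicle.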

[10] = NCI Yeast Anticancer Drug Screen. Data for the mlh1 rad18 strain (AID 175); details: S. cerevisiae mlh1 rad18 strain growth inhibition, hits give high values
How it was run: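 Vehicle-treated cultures served as the reference for growth inhibition in a yeast strain carrying DNA damage repair alterations exposed to each compound.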

[11] = NCI Yeast Anticancer Drug Screen. Data for the rad18 strain (AID 177); details: S. cerevisiae rad18 mutant growth inhibition, hits give high values
How it was run: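 Test articles were incubated with altered yeast defective in DNA damage repair. Results are given as inhibition of growth versus vehicle.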

[12] = NCI Yeast Anticancer Drug Screen. Data for the rad52 strain (AID 147);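 further: 0% = growth of vehicle-treated control cultures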; details: S. cerevisiae rad52 mutant growth inhibition, hits give high values
How it was run: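 Vehicle-treated cultures served as the reference for growth inhibition of compound-exposed yeast bearing a DNA repair mutation.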

[13] = NCI Yeast Anticancer Drug Screen. Data for the wt1 strain (AID 149);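 further: 0% = growth of vehicle-treated wt1 cultures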; details: S. cerevisiae wt1 strain (SPY 50644) growth inhibition, hits give high values
How it was run: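 Measured: growth of wt1 yeast under compound versus vehicle treatment, reported as inhibition.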

[14] = NCI Yeast Anticancer Drug Screen. Data for the rad50EPP+ strain (AID 151);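 further: 0% = growth of vehicle-treated control cultures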; details: S. cerevisiae rad50 mutant strain, hits give high values
How it was run: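 In this screen, rad50EPP+ yeast were exposed to compounds. Growth inhibition was scored against vehicle-treated controls.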

[15] = NCI Yeast Anticancer Drug Screen. Data for the mgt1 strain (AID 153); details: S. cerevisiae mgt1 mutant growth inhibition, hits give high values
How it was run: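 mgt1 strain exposed; growth vs vehicle control recorded as inhibition.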

[16] = NCI Yeast Anticancer Drug Screen. Data for the rad50 strain (AID 155);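 further: 0% = growth of vehicle-only cultures of the same strain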; details: S. cerevisiae rad50 strain growth inhibition, hits give high values
How it was run: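 Growth of the mutant yeast was measured after compound exposure and referenced to vehicle-treated cultures.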

[17] = at 5.0 µM (retest, dose inferred, filed as 0.5)
[18] = at 50.0 µM (retest, dose inferred, filed as 5.0)

Measured: growth inhibition

Nc1cccc(-c2cc[cH-]c2)c1.[Fe+2].c1cc[cH-]c1
inactive: [1]; [17] -18% | [1]; at 11.0 µM -3% | [1]; at 33.0 µM 3% | [1]; [18] -10% | [1]; at 50.0 µM 38.5% | [2]; at 1.2 µM 0% | [2]; at 3.7 µM 6% | [2]; at 11.0 µM 14% | [2]; at 33.0 µM 25% | [3]; [17] -9% | [3]; [18] 7% | [3]; at 50.0 µM 31.4% | [4]; at 1.2 µM -11% | [4]; at 3.7 µM -5% | [4]; at 11.0 µM -6% | [4]; at 33.0 µM -1% | [4]; at 100.0 µM 64% | [5]; [17] -8% | [5]; [18] 9% | [5]; at 50.0 µM 17.6% | [6]; at 1.2 µM 6% | [6]; at 3.7 µM 6% | [6]; [17] 5% | [6]; at 11.0 µM 7% | [6]; at 33.0 µM 27% | [6]; [18] 68% | [6]; at 50.0 µM 58.2% | [7]; at 1.2 µM 6% | [7]; at 3.7 µM 4% | [7]; at 11.0 µM 9% | [7]; at 33.0 µM 3% | [8]; at 1.2 µM -3% | [8]; at 3.7 µM 2% | [8]; at 11.0 µM 8% | [8]; at 33.0 µM 23% | [9]; at 1.2 µM -10% | [9]; at 3.7 µM -30% | [9]; at 11.0 µM 11% | [9]; at 33.0 µM 54% | [10]; [17] -21% | [10]; [18] 39% | [10]; at 50.0 µM 55.5% | [11]; at 1.2 µM -4% | [11]; at 3.7 µM 7% | [11]; at 11.0 µM 26% | [11]; at 33.0 µM 50%
active: [1]; at 100.0 µM 79% | [2]; at 100.0 µM 96% | [6]; at 100.0 µM 86% | [7]; at 100.0 µM 95% | [8]; at 100.0 µM 96% | [9]; at 100.0 µM 99% | [11]; at 100.0 µM 97%

CCC(=O)Nc1ccc(N=NN(C)C)cc1
active: [12]; at 33.0 µM 87% | [12]; at 100.0 µM 99% | [13]; at 100.0 µM 99% | [14]; at 100.0 µM 99% | [16]; at 50.0 µM 90.7% | [16]; at 100.0 µM 98% | [1]; [18] 95% | [1]; at 50.0 µM 75.2% | [1]; at 100.0 µM 99% | [2]; at 100.0 µM 99% | [4]; at 100.0 µM 97% | [6]; at 100.0 µM 90% | [7]; at 33.0 µM 73% | [7]; at 100.0 µM 100% | [8]; at 100.0 µM 99% | [9]; at 100.0 µM 99% | [11]; at 100.0 µM 99%
inactive: [12]; at 1.2 µM -9% | [12]; at 3.7 µM -12% | [12]; at 11.0 µM -13% | [13]; at 1.2 µM -1% | [13]; at 3.7 µM 2% | [13]; at 11.0 µM 3% | [13]; at 33.0 µM 47% | [14]; at 1.2 µM -10% | [14]; at 3.7 µM -30% | [14]; at 11.0 µM -21% | [14]; at 33.0 µM 65% | [15]; at 1.2 µM -2% | [15]; at 3.7 µM -9% | [15]; at 11.0 µM -5% | [15]; at 33.0 µM -9% | [15]; at 100.0 µM 45% | [16]; at 1.2 µM -61% | [16]; at 3.7 µM -23% | [16]; [17] -146% | [16]; at 11.0 µM -20% | [16]; at 33.0 µM 24% | [16]; [18] 45% | [1]; at 1.2 µM -5% | [1]; at 3.7 µM -5% | [1]; [17] -49% | [1]; at 11.0 µM -5% | [1]; at 33.0 µM 17% | [2]; at 1.2 µM -3% | [2]; at 3.7 µM -7% | [2]; at 11.0 µM -1% | [2]; at 33.0 µM 23% | [3]; [17] -65% | [3]; [18] 37% | [3]; at 50.0 µM 69.9% | [4]; at 1.2 µM -11% | [4]; at 3.7 µM -9% | [4]; at 11.0 µM -11% | [4]; at 33.0 µM 21% | [5]; [17] -56% | [5]; [18] 55% | [5]; at 50.0 µM 48.2% | [6]; at 1.2 µM -9% | [6]; at 3.7 µM -8% | [6]; [17] -70% | [6]; at 11.0 µM -13% | [6]; at 33.0 µM -11% | [6]; [18] 34% | [6]; at 50.0 µM 0.3% | [7]; at 1.2 µM 0% | [7]; at 3.7 µM 2% | [7]; at 11.0 µM 6% | [8]; at 1.2 µM -13% | [8]; at 3.7 µM -10% | [8]; at 11.0 µM -10% | [8]; at 33.0 µM 19% | [9]; at 1.2 µM -13% | [9]; at 3.7 µM -8% | [9]; at 11.0 µM 2% | [9]; at 33.0 µM 46% | [10]; [17] -150% | [10]; [18] 9% | [10]; at 50.0 µM 50.2% | [11]; at 1.2 µM -8% | [11]; at 3.7 µM -10% | [11]; at 11.0 µM -9% | [11]; at 33.0 µM 69%
